In paper PMC5540273 (PLoS ONE, 2017):
Several values for one entry are separate records, joined by “and”; a condition that tells them apart may be missing. Equal values may be shown once. Read-outs that look alike come from different tables or passages of the source.

Tests used:
[1] = test system: LTK; conditions: concentration: 1 μM, replicates: in singlicate, n = 1
[2] = test system: LYN; conditions: concentration: 1 μM, replicates: in singlicate; n = 1
[3] = test system: T1, LZK; conditions: concentration: 1 μM, replicates: in singlicate, n = 1
T1 construct: gene MAP3K13

[4] = test system: MAK; conditions: concentration: 1 μM, replicates: in singlicate, n = 1
[5] = test system: MAP3K15; conditions: concentration: 1 μM, replicates: in singlicate; n = 1
[6] = test system: MAP3K1; conditions: concentration: 1 μM, replicates: in singlicate, n = 1
[7] = test system: MAP3K2; conditions: concentration: 1 μM, replicates: in singlicate, n = 1
[8] = test system: MAP3K3; conditions: concentration: 1 μM, replicates: in singlicate; n = 1
[9] = test system: MAP3K4; conditions: concentration: 1 μM, replicates: in singlicate, n = 1
[10] = test system: MAP4K2; conditions: concentration: 1 μM, replicates: in singlicate; n = 1
[11] = test system: MAP4K3; conditions: concentration: 1 μM, replicates: in singlicate; n = 1
[12] = test system: MAP4K4; conditions: concentration: 1 μM, replicates: in singlicate, n = 1
[13] = test system: MAP4K5; conditions: concentration: 1 μM, replicates: in singlicate, n = 1
[14] = test system: MAPKAPK2; conditions: concentration: 1 μM, replicates: in singlicate, n = 1
[15] = test system: MAPKAPK5; conditions: concentration: 1 μM, replicates: in singlicate; n = 1
[16] = test system: MARK1; conditions: concentration: 1 μM, replicates: in singlicate, n = 1
[17] = test system: MARK2; conditions: concentration: 1 μM, replicates: in singlicate, n = 1
[18] = test system: MARK3; conditions: concentration: 1 μM, replicates: in singlicate, n = 1
[19] = test system: MARK4; conditions: concentration: 1 μM, replicates: in singlicate, n = 1
[20] = test system: MAST1; conditions: concentration: 1 μM, replicates: in singlicate, n = 1
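Further: KINOMEscan kinase panel screen.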

## O=C(Nc1cccc(-c2nn3ncccc3c2-c2ccnc(Nc3cccc(C(F)(F)F)c3)n2)c1)c1c(F)cccc1F [GSK299495]
[1]
  %Inh: 3%
[2]
  %Inh: 87%
[3]
  %Inh: 12%
[4]
  %Inh: 0%
[5]
  %Inh: 0%
[6]
  %Inh: 15%
[7]
  %Inh: 24%
[8]
  %Inh: 0%
[9]
  %Inh: 33%
[10]
  %Inh: 0%
[11]
  %Inh: 0%
[12]
  %Inh: 0%
[13]
  %Inh: 48%
[14]
  %Inh: 35%
[15]
  %Inh: 0%
[16]
  %Inh: 0%
[17]
  %Inh: 0%
[18]
  %Inh: 2%
[19]
  %Inh: 0%
[20]
  %Inh: 0%

## Cc1cccc(-c2nc(-c3ccc(S(C)(=O)=O)cc3)sc2-c2ccncc2)c1
[1]
  %Inh: 0%
[2]
  %Inh: 14%
[3]
  %Inh: 8%
[4]
  %Inh: 17%
[5]
  %Inh: 9%
[6]
  %Inh: 12%
[7]
  %Inh: 10%
[8]
  %Inh: 9%
[9]
  %Inh: 0%
[10]
  %Inh: 0%
[11]
  %Inh: 0%
[12]
  %Inh: 30%
[13]
  %Inh: 0%
[14]
  %Inh: 1%
[15]
  %Inh: 0%
[16]
  %Inh: 34%
[17]
  %Inh: 0%
[18]
  %Inh: 0%
[19]
  %Inh: 31%
[20]
  %Inh: 31%

## CC(C)(CN)c1nc(-c2ccc(Cl)c(O)c2)c(-c2ccncc2)[nH]1.O=C(O)C(F)(F)F [SB-477794]
[1]; 1 µM
  %Inh: 18% and 30%
[2]
  %Inh: 91.1%
[3]; 1 µM
  %Inh: 49% and 47%
[4]; 1 µM
  %Inh: 41% and 0%
[5]
  %Inh: 0%
[6]; 1 µM
  %Inh: 22% and 7%
[7]; 1 µM
  %Inh: 43% and 35%
[8]
  %Inh: 0%
[9]; 1 µM
  %Inh: 0% and 13%
[10]
  %Inh: 0%
[11]
  %Inh: 0%
[12]; 1 µM
  %Inh: 81% and 83%
[13]; 1 µM
  %Inh: 17% and 26%
[14]; 1 µM
  %Inh: 13% and 0%
[15]
  %Inh: 0%
[16]; 1 µM
  %Inh: 0% and 4%
[17]; 1 µM
  %Inh: 0% and 22%
[18]; 1 µM
  %Inh: 0% and 6%
[19]; 1 µM
  %Inh: 0% and 13%
[20]; 1 µM
  %Inh: 0% and 45%

## CC(=O)Nc1ccc(COc2ccc(Nc3ccnc4cc(-c5ccccn5)ccc34)cc2)cc1.Cl [GW440148]
[1]
  %Inh: 7%
[2]
  %Inh: 1%
[3]
  %Inh: 3%
[4]
  %Inh: 43%
[5]
  %Inh: 2%
[6]
  %Inh: 11%
[7]
  %Inh: 0%
[8]
  %Inh: 0%
[9]
  %Inh: 0%
[10]
  %Inh: 0%
[11]
  %Inh: 0%
[12]
  %Inh: 0%
[13]
  %Inh: 0%
[14]
  %Inh: 0%
[15]
  %Inh: 2%
[16]
  %Inh: 0%
[17]
  %Inh: 0%
[18]
  %Inh: 8%
[19]
  %Inh: 0%
[20]
  %Inh: 16%

## O=C(NCCNc1ccnc(Nc2ccc(F)cc2)n1)c1cc2ccccc2s1 [GSK1379874]
[1]
  %Inh: 0%
[2]
  %Inh: 0%
[3]
  %Inh: 0%
[4]
  %Inh: 23%
[5]
  %Inh: 0%
[6]
  %Inh: 0%
[7]
  %Inh: 0%
[8]
  %Inh: 0%
[9]
  %Inh: 0%
[10]
  %Inh: 0%
[11]
  %Inh: 0%
[12]
  %Inh: 0%
[13]
  %Inh: 3%
[14]
  %Inh: 0%
[15]
  %Inh: 0%
[16]
  %Inh: 0%
[17]
  %Inh: 0%
[18]
  %Inh: 0%
[19]
  %Inh: 0%
[20]
  %Inh: 0%

## COc1ccc(Nc2nccc(N3CCC(NC(=O)Nc4cccc(C(C)=O)c4)C3)n2)cc1 (centres unmarked) [GSK1379731]
[1]
  %Inh: 0%
[2]
  %Inh: 0%
[3]
  %Inh: 0%
[4]
  %Inh: 29%
[5]
  %Inh: 0%
[6]
  %Inh: 14%
[7]
  %Inh: 4%
[8]
  %Inh: 0%
[9]
  %Inh: 19%
[10]
  %Inh: 0%
[11]
  %Inh: 0%
[12]
  %Inh: 8%
[13]
  %Inh: 0%
[14]
  %Inh: 0%
[15]
  %Inh: 0%
[16]
  %Inh: 0%
[17]
  %Inh: 0%
[18]
  %Inh: 0%
[19]
  %Inh: 10%
[20]
  %Inh: 0%

## CCn1cnc2c(N)ncnc21 [GW345098]
[1]
  %Inh: 16%
[2]
  %Inh: 0%
[3]
  %Inh: 3%
[4]
  %Inh: 0%
[5]
  %Inh: 6%
[6]
  %Inh: 18%
[7]
  %Inh: 9%
[8]
  %Inh: 20%
[9]
  %Inh: 11%
[10]
  %Inh: 19%
[11]
  %Inh: 1%
[12]
  %Inh: 0%
[13]
  %Inh: 0%
[14]
  %Inh: 0%
[15]
  %Inh: 10%
[16]
  %Inh: 0%
[17]
  %Inh: 12%
[18]
  %Inh: 4%
[19]
  %Inh: 0%
[20]
  %Inh: 5%

## NS(=O)(=O)c1cccc(-c2ccc3ncc(N4CCOCC4)nc3c2)c1 [GSK1535721]
[1]
  %Inh: 8%
[2]
  %Inh: 0%
[3]
  %Inh: 23%
[4]
  %Inh: 8%
[5]
  %Inh: 0%
[6]
  %Inh: 0%
[7]
  %Inh: 0%
[8]
  %Inh: 0%
[9]
  %Inh: 0%
[10]
  %Inh: 4%
[11]
  %Inh: 0%
[12]
  %Inh: 0%
[13]
  %Inh: 0%
[14]
  %Inh: 7%
[15]
  %Inh: 0%
[16]
  %Inh: 0%
[17]
  %Inh: 11%
[18]
  %Inh: 0%
[19]
  %Inh: 0%
[20]
  %Inh: 0%

## N#Cc1c(N2CCOCC2)sc(-c2ccn[nH]2)c1-c1ccc(Cl)cc1
[1]
  %Inh: 17%
[2]
  %Inh: 0%
[3]
  %Inh: 20%
[4]
  %Inh: 12%
[5]
  %Inh: 45%
[6]
  %Inh: 5%
[7]
  %Inh: 0%
[8]
  %Inh: 30%
[9]
  %Inh: 2%
[10]
  %Inh: 0%
[11]
  %Inh: 0%
[12]
  %Inh: 0%
[13]
  %Inh: 0%
[14]
  %Inh: 0%
[15]
  %Inh: 2%
[16]
  %Inh: 1%
[17]
  %Inh: 0%
[18]
  %Inh: 27%
[19]
  %Inh: 0%
[20]
  %Inh: 53%

## Nc1nc(-c2ccc3c(N)n[nH]c3c2)cc(N2CCCC2)n1 [GSK2227430]
[1]
  %Inh: 0%
[2]
  %Inh: 0%
[3]
  %Inh: 0%
[4]
  %Inh: 27%
[5]
  %Inh: 0%
[6]
  %Inh: 0%
[7]
  %Inh: 0%
[8]
  %Inh: 0%
[9]
  %Inh: 0%
[10]
  %Inh: 0%
[11]
  %Inh: 0%
[12]
  %Inh: 0%
[13]
  %Inh: 0%
[14]
  %Inh: 0%
[15]
  %Inh: 0%
[16]
  %Inh: 0%
[17]
  %Inh: 0%
[18]
  %Inh: 0%
[19]
  %Inh: 6%
[20]
  %Inh: 0%
